PostGolgi yeast – phenotypic screen on post-Golgi transport, primary screen. post-Golgi transport phenotypic cell assay. hit rate 0.9% among 98,000. AID 739, 2007. inhibition, % at 10 µM;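 further: yeast cells grown in 1536-well plates; yeast grown about 18 h at 30C before absorbance read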
CYP2C9 inhib – blockers of cytochrome P450 2C9 activity – biochemical, luminescence, ADME assay, primary screen; P11712; CYP2C9 Supersomes, luciferin-H conversion; inhibition, % at 5 µM; hit rate 20% among 96,000;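 active means blocking of liver enzyme CYP2C9 beyond about 50% at 5 µM, limit read from the data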
CYP2C9 act – human CYP2C9 activators, primary screen, biochemical, luminescence. hit rate 1.4% among 96,000. recombinant CYP2C9, luciferin-H conversion; active compounds read high; factor 1 = untreated enzyme, 0 = blocked. activation factor at 5 µM;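 active means activation factor of 2 or more for CYP2C9 at a 5 µM dose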
CYP2C19 act – human CYP2C19 activators, primary screen, biochemical, luminescence; AID 1025, 2008; 96,000 tested, under 10 active; recombinant CYP2C19, luciferin-H EGE luminescence; active compounds read high; 0 = fully inhibited enzyme, 1 = untreated enzyme; activation factor at 5 µM; Cytochrome P450 2C19 (Homo sapiens), P33261;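 active means activation factor of at least 2 at 5 µM in the primary screen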
Target sequence (P33261 whole entry, looked up): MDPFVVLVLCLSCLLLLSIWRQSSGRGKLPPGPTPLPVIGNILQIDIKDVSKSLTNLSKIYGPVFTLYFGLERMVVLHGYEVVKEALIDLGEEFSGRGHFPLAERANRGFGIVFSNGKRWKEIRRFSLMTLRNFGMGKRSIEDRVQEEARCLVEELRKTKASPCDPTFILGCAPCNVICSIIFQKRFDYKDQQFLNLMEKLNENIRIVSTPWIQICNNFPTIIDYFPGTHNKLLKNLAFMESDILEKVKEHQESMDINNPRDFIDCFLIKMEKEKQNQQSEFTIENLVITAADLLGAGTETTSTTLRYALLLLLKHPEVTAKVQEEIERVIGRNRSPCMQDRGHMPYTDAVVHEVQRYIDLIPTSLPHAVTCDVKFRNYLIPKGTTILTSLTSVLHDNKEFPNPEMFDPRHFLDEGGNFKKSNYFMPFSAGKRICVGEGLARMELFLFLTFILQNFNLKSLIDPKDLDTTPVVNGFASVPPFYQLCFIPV
PostGolgi ctrl – growth inhibition of yeast control strain, primary screen, counter-screen for post-Golgi transport modulator project. efflux-deficient yeast background strain, growth absorbance A615, 16 h. inhibition, % at 10 µM. AID 738, 2007. hit rate 5% among 98,000
CYP2C19 inhib – blockers of cytochrome P450 2C19 activity – biochemical, luminescence, ADME assay, primary screen | P33261 | CYP2C19 Supersomes, luciferin-H EGE luminescence, 30 min | inhibition, % at 5 µM | hit rate 21% among 96,000 | AID 778, 2007;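 active means CYP2C19 inhibition above a set limit at 5 µM in the primary screen, cut at about 50% in these data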
Each line names hits and unclear results; the compound was inactive in the other large screens. Rows were chosen to be rich in hits. Some 32% of all compounds tested hit in one or more screens of this group. Unless noted, no stated cut-off is given here; in the data, active means inhibition above about 30%; inactive means the rest.

O=C(COC(=O)CCS(=O)(=O)c1ccc(Cl)cc1)NC1CCCCC1	none
O=C(NCCN1CCOCC1)c1cn(-c2ccccc2)nc1-c1cccs1	none
CC1CCN(C(=O)CNC(=O)Cn2ccc3ccccc3c2=O)CC1	none
COc1ccc(/C=N/NC(=O)c2ccoc2C)cc1COc1c(C)cccc1C	PostGolgi ctrl 53.7
CC1=C(C(=O)Nc2ccccc2)C(c2cccs2)n2nnnc2N1 (centres undefined)	none
COC(=O)c1cc(=O)n(Cc2ccco2)c(=Nc2ccc(F)c(Cl)c2)s1	CYP2C9 inhib 69, CYP2C19 inhib 64
COc1ccc(C(=O)Nc2cccc(-c3nc4ncccc4o3)c2C)cc1	CYP2C9 inhib 64
CC1(C)CC(=O)C(C=Nc2ccc3[nH]ncc3c2)=C(O)C1	CYP2C19 inhib 100
c1cc2c(cc1C1=Nn3c(nnc3C3CCCCC3)SC1)OCO2	none
COc1ccc(-c2nc(SC)n(C(=O)c3ccco3)n2)cc1	none
CS(=O)(=O)N(CC(=O)NC1CCCCC1)c1cccc(Cl)c1	none
NS(=O)(=O)c1ccc(CNC(=O)CC23CC4CC(CC(C4)C2)C3)cc1	none
Fc1ccc(NC(=S)NCCc2ccccc2)c(F)c1F	CYP2C19 inhib 83
CCOC(=O)CCSc1nnc(-c2cccnc2)n1-c1ccccc1OC	CYP2C19 inhib 54.0
CC(C)N(C(=O)C(=O)c1cccn1-c1ccccc1C#N)C(C)C	CYP2C19 inhib 54.2
Cc1cc(-n2c(C)cc(C(=O)COc3ccc4ccc(=O)oc4c3)c2C)no1	none
Cc1cc(C)c(C)c(S(=O)(=O)N2C(=S)NC(=O)C2C(C)C)c1C (centres undefined)	PostGolgi ctrl 44
O=C(CN(Cc1cccs1)C(=O)CNS(=O)(=O)c1ccccc1)NCc1ccco1	CYP2C19 inhib 52
CCOc1ccccc1NC(=O)NS(=O)(=O)c1ccc(C)cc1	CYP2C9 inhib 91
O=C(CSCc1ccccc1Cl)NN=C1CCCCCC1	CYP2C19 inhib 63
COc1ccc(-c2noc(CSc3nc4ccccc4c(=O)n3-c3ccccc3)n2)cc1OC	CYP2C9 inhib 69.1
O=C(CN1CCN(Cc2ccc(F)cc2Cl)C1=O)NCCc1ccccc1	CYP2C9 inhib 58, CYP2C19 inhib 54
O=C(CSc1nc2ccccc2[nH]1)N1CCCCC1	CYP2C19 inhib 88
COc1ccc(NC(=O)c2cccc(F)c2)cc1Cl	none
Cc1csc(=O)n1CC(=O)OCc1cccc2ccccc12	none (no result: CYP2C9 inhib, CYP2C9 act, CYP2C19 act, CYP2C19 inhib)
Cc1ccc(CNC(=O)Cc2csc(Nc3nc(=S)[nH]c4ccccc34)n2)cc1	CYP2C9 inhib 82, CYP2C19 inhib 65
COc1ccc(N2CCN(C(=O)CN(Cc3ccc(Cl)cc3)S(C)(=O)=O)CC2)cc1	none
O=C(NC1CC1)c1ccc(S(=O)(=O)NC2CCCCCC2)cc1	CYP2C19 inhib 54
O=Cc1cn(-c2ccccc2)nc1-c1cc2c(ccc3ccccc32)oc1=O	none
N#Cc1cccc(NC(=O)CCn2ccnc2)c1	CYP2C9 inhib 87, CYP2C19 inhib 95
C=CCn1c(=S)[nH]c2ccc(Br)cc2c1=O	CYP2C19 inhib 62
Fc1ccccc1CNc1ccc(Cl)c(Cl)c1	none
Cc1nnc(-c2cnn(C)c2N)n1Cc1cccc(Cl)c1	none
COC(=O)CN(c1ccc(C)c(Cl)c1)S(C)(=O)=O	CYP2C19 inhib 54
CC(NC(=O)c1ccco1)C(=O)N1CCc2ccccc2C1 (centres undefined)	none
Cc1cc(C(=O)NCCC(c2ccccc2)c2ccccc2)c(C)o1	CYP2C9 inhib 98, CYP2C19 inhib 93
CC(=O)CSc1nnc(-c2ccncc2)n1C	none
O=C(NC(Cc1ccccc1)C(=O)OCC(=O)N1CCc2ccccc21)c1ccco1 (centres undefined)	none
Cc1ccc(S(=O)(=O)N2CCC(C(=O)Nc3nnc(C45CC6CC(CC(C6)C4)C5)s3)CC2)cc1	none
CSc1nsc(SC)c1C(=O)N1CCN(S(=O)(=O)c2ccc(C)cc2)C1C (centres undefined)	CYP2C9 inhib 74
CCC(C)C(NC(=O)C1CCC(C)CC1)C(=O)Nc1cc(OC)ccc1OC (centres undefined)	CYP2C9 inhib 69
Cn1cc(/C=N/n2cnc3sc4c(c3c2=O)CCCC4)c2ccccc21	none
COc1ccccc1NS(=O)(=O)c1ccc(NC(=O)CCNC(=O)c2ccco2)cc1	none
O=C(NCN1C(=O)C2C3C=CC(C3)C2C1=O)Nc1nccs1 (centres undefined)	none (no result: CYP2C9 inhib, CYP2C9 act, CYP2C19 act, CYP2C19 inhib)
COc1ccc(Cc2nnc(SCC(=O)NC3CCCCC3)n2C)cc1	none
CCCCn1c(SCC(=O)Nc2cccc(C)n2)nnc1-c1ccco1	CYP2C9 inhib 96.5, CYP2C19 inhib 86.8
Cn1c(=O)c2c(nc(SCC(=O)N3CCc4ccccc43)n2Cc2ccccc2)n(C)c1=O	none (no result: PostGolgi yeast, PostGolgi ctrl)
Cc1cc(C)nc(NCC(O)COc2ccccc2C)n1 (centres undefined)	CYP2C19 inhib 87
COC(=O)c1cn(NC(=O)C2COc3ccccc3O2)c(=O)c2ccccc12 (centres undefined)	none
COc1ccccc1NC(=O)N1CCCC(c2nc3c(nnn3Cc3ccc(C)cc3)c(=O)[nH]2)C1 (centres undefined)	CYP2C19 inhib 67
O=C(Oc1ccc2c(=O)c(Cl)coc2c1)c1ccncc1	CYP2C9 inhib 77, CYP2C19 inhib 75
Cc1ccc(NCCC(=O)c2cccc([N+](=O)[O-])c2)cc1	CYP2C19 inhib 94
S=C(NCc1ccccn1)Nc1cccc(Cl)c1	CYP2C19 inhib 57.3
CC(=O)Nc1ccc2ccccc2c1	none
Oc1ccccc1C1=Nc2nc3ccccc3n2C(c2ccccc2)C1 (centres undefined)	CYP2C9 inhib 98.7, CYP2C19 inhib 92.4
CCNc1nc(Oc2ccc(C(=O)OCC)cc2)nc(SC)n1	none
COc1cccc2[nH]c3c(N4CCCCC4)ncnc3c12	none
O=C(Nc1nnc(C2CCCC2)s1)C1CCC1	CYP2C9 inhib 55.7
CCOC(=O)CNC(=O)CSc1nc(Cc2cccs2)nc2ccccc12	CYP2C19 inhib 58
CCOc1cc(N2CCOCC2)c(OCC)cc1NC(=O)Cc1ccccc1OC	none
c1ccc(CCNC2=NCCCS2)cc1	none
CCOC(=O)c1cnc(-c2ccccc2)nc1N	CYP2C9 inhib 64, CYP2C19 inhib 85
Cc1cc(-n2c(C)cc(C(=O)CSc3ncnc4ccccc34)c2C)no1	PostGolgi ctrl 40
COc1ccc(C(=O)c2no[n+]([O-])c2C(=O)c2ccc(OC)cc2)cc1	none

Compound activity: PubChem BioAssay, several laboratories
